Screening data (PubChem)
Autofluor counter: counter-screen for toxin protease inhibitors: compound fluorescence; compound autofluorescence counterscreen, microsphere flow cytometry; active compounds read high; AID 624483; actives 3.1% (n = 360,000); fluorescence intensity (no concentration beside the values); in the data active means fluorescence intensity above about 16000; inconclusive means no clear call, values can overlap the other calls
DUSP3 inh: DUSP3 (human) phosphatase inhibition. P51452. recombinant VHR phosphatase, pNPP absorbance. inhibition, % at 13.3 µM. actives 0.52% (n = 290,000); in the data active means inhibition above about 50%
Target sequence (P51452 whole entry, looked up): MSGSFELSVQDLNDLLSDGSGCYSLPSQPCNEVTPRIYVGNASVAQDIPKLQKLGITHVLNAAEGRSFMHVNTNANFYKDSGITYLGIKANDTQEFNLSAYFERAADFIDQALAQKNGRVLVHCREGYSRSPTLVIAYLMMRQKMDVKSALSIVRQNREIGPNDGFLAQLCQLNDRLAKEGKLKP
Anthrax LF prot: anthrax lethal factor protease inhibition; inhibition, % at 10 µM; multiplex microsphere protease cleavage assay, LF; actives 0.12% (n = 360,000); further: plate controls were buffer without enzyme for full effect and enzyme alone for no effect
MazF activator: activators of E. coli MazEF toxin-antitoxin RNase; FAM/BHQ RNA-DNA oligo cleavage fluorescence, 5 h; activation, % at 20 µM; actives 0.32% (n = 350,000); in the data active means activation above about 50%
Target sequence (P0AE70 whole entry, looked up): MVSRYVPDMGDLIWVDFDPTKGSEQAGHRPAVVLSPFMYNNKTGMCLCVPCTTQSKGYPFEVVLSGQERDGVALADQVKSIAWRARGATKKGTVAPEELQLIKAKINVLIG
BoNT-A LC inh2: BoNT A light chain protease inhibition; multiplex microsphere protease substrate cleavage, flow cytometry; inhibition, % at 10 µM; actives 0.17% (n = 360,000); further: plate controls were buffer without enzyme for full effect and enzyme alone for no effect
BoNT-F LC inh: blocks Botulinum neurotoxin F light chain protease | Multiplex microsphere protease cleavage assay, flow cytometry | inhibition, % at 10 µM | actives 0.22% (n = 360,000) | AID 588497; in the data active means inhibition above about 35%, passing the limit was not always enough; inconclusive means no clear call, values can overlap the other calls; further: plate controls were buffer without enzyme for full effect and enzyme alone for no effect
* hit, by the source's call; ? = inconclusive; · = no result shown. This is a sample that favours compounds with a hit; in the whole collection about 4% have one here. Unless noted, no stated cut-off is given here; in the data, active means inhibition above about 30%; inconclusive means no clear call, values can overlap the other calls; inactive means below that.

SMILES	Autofluor counter	DUSP3 inh	Anthrax LF prot	MazF activator	BoNT-A LC inh2	BoNT-F LC inh
COCc1cc(=O)[nH]c(/N=C(\N)Nc2ccc(C)cc2)n1	21003*	6.4	0.5	1.2	?	-5.3
O=C(CSc1ncccn1)n1c2c(c3ccccc31)CCCC2	18875*	2.6	-9.0	4.2	-8.4	-66.6
CN(C)c1ccc(/C=C2\SC(=S)N(Nc3ncc(C(F)(F)F)cc3Cl)C2=O)cc1	10036	17.3	3.7	52.5*	6.1	13.9
CC1CCN(S(=O)(=O)c2ccc3c(c2)CCN3C(=O)CCC(=O)O)CC1	21818*	35.1	-2.1	3.4	6.0	8.8
CCOc1cc(C(=O)Nc2ccc3c(c2)OCO3)ccc1OC(F)F	11395	15.3	-1.8	6.0	-0.4	-4.8
Cc1ccc(C(C(=O)NC2CCCCC2)N(C(=O)c2csnn2)C2CCCC2)o1 (stereo not given)	22165*	16.9	-2.8	3.0	0.7	-0.3
Cn1c(CNC(=O)C2CCCCC2)cc2cc(Cl)ccc21	3777	3.6	4.9	-0.5	0.6	?
Fc1ccc(OCc2nc(-c3cccs3)no2)cc1	4343	22.5	-3.2	-0.9	0.1	-3.3
CCOC(=O)c1c(S(=O)(=O)NCCCc2ccco2)c(C)n(C)c1C	6505	51.3*	-3.6	1.0	-2.0	-1.1
CCN(CC)CCN1C(=O)c2oc3ccccc3c(=O)c2C1c1ccc(F)cc1 (stereo not given)	21092*	31.3	-3.5	12.9	-2.3	-2.9
CCN1CCN(c2nc3c(c(=O)[nH]c(=O)n3C)n2CCCSc2ncccn2)CC1	2506	9.5	-9.3	53.8*	-0.1	-12.8
CCCOc1ccc(C(=O)N/N=C/c2ccc(-c3ccc(S(=O)(=O)Nc4ncccn4)cc3)o2)cc1	22659*	11.6	-1.3	-14.3	?	-9.0
COc1ccccc1NC(=O)c1csc(-n2nc(C)cc2C(F)(F)F)n1	21807*	11.3	-1.8	8.6	?	1.0
C/C(=C\C(=O)Nc1cc(C)on1)c1ccccc1	22891*	13.4	-1.9	-6.1	-1.3	-3.4
CC(=O)C1=NN(c2ccccc2)C(c2cccs2)N1c1ccccc1 (stereo not given)	·	22.3	·	·	·	·
Cc1cccc(N(CC(=O)NC2CCCC2)C(=O)CS(=O)CC(=O)Nc2ccc3c(c2)OCO3)c1 (stereo not given)	22772*	21.3	-2.0	-3.3	?	-10.6
COc1ccc2oc(C(=O)OCC(=O)Nc3cc(S(=O)(=O)N4CCOCC4)ccc3OC)c(C)c2c1	5216	·	0.6	-4.3	1.9	1.0
Clc1ccc(-c2nnc(-c3ccc(Br)o3)o2)c(Cl)c1	22190*	3.1	0.7	-5.1	0.9	1.9
CCCN1CCN(C(=O)c2oc3c(Cl)cccc3c2C)CC1	3897	56.2*	-4.1	-16.7	0.0	1.6
COc1ccccc1NS(=O)(=O)c1ccc(Cl)c(NC(=O)CN2C(=O)c3ccccc3C2=O)c1	1965	-1.6	2.3	0.2	0.6	8.7
CC(O)c1cc2c(cc1NC(=O)c1cnn3c1NC(c1ccco1)CC3C(F)(F)F)OCO2 (stereo not given)	4827	-3.9	-1.2	10.1	1.5	20.1
O=C(NCCN1CCOCC1)C1CCC(=O)N1Cc1ccc(F)cc1 (stereo not given)	24197*	20.1	-0.5	0.4	-1.4	-3.8
O=C(O)c1cc2nc(-c3ccccc3)cc(-c3ccccc3)n2n1	3583	-2.8	-8.4	8.9	-0.4	-3.6
O=C(Cc1ccccc1)N/N=C/c1cc(Br)c(Br)o1	16918*	7.7	2.1	-2.4	?	-4.0
COc1cc(-c2nc(-c3ccccc3)c(-c3cccs3)[nH]2)cc(OC)c1OC	11656	31.3	0.0	0.0	-1.4	-4.3
SMILES	Autofluor counter	DUSP3 inh	Anthrax LF prot	MazF activator	BoNT-A LC inh2	BoNT-F LC inh
O=C(COc1ccc2ccccc2c1Br)NNC(=O)Nc1ccccc1	10371	37.5	-4.1	-45.8	-1.0	-8.8
CCOc1cc(S(=O)(=O)NCc2ccc(OC)cc2)c(OCC)cc1-n1cnnn1	23322*	3.6	-4.5	-6.1	?	-0.4
COc1ccc(-c2c[n+]3c4n2CCCCC4=C(c2ccc(Br)cc2)C3)cc1	22490*	9.7	1.9	14.5	?	-15.8
CCn1c(SCC(=O)c2cccs2)nnc1-c1cccs1	10824	4.2	-1.8	-6.6	0.7	-2.1
O=C1c2ccccc2S(=O)(=O)N1CCOc1ccc(F)cc1	24481*	10.4	-1.5	4.1	-1.1	-4.9
COc1ccc(/C=C/C(=O)ONC2=NCCCCC2)cc1OC	3990	16.7	-3.8	6.5	-0.3	-1.1
O=C(NCc1ccco1)c1sc(=S)n2c1[nH]c(=O)c1ccccc12	22207*	15.1	-0.5	-0.3	?	3.1
Cc1ccc(S(=O)(=O)N/N=C/c2cccc([N+](=O)[O-])c2)cc1	1969	4.0	-0.9	4.4	1.3	4.5
O=C(OCc1ccccc1)c1cccc(-c2nnc(-c3ccccc3)o2)c1	23216*	26.1	-1.3	-10.0	?	-3.2
COc1ccccc1NS(=O)(=O)c1ccc2oc(SC(C)C(=O)N3CCNC3=O)nc2c1 (stereo not given)	2739	·	-0.8	5.5	0.5	3.8
COc1ccc(C(=O)Nc2ccccc2-c2nnn(CC(=O)N3CCOCC3)n2)cc1	2085	-10.1	-1.6	8.1	-0.1	-0.7
C=CCC(NCc1ccccc1)c1ccco1 (stereo not given)	8397	14.3	-0.1	5.5	-0.5	-7.2
O=C(NCc1nc2ccccc2[nH]1)c1cccc(S(=O)(=O)N2CCOCC2)c1	22223*	21.8	0.9	-0.5	0.4	-1.3
COc1cccc(CNCCSc2nnnn2C)c1	10456	10.2	-2.1	2.3	-0.4	3.2
Cc1oc2ccc(O)c(CN3CCOCC3)c2c1C(=O)c1ccc(Cl)cc1	23586*	9.6	-1.1	8.4	-0.6	-4.1
Cn1ccc2c(N3CCCCCC3)cc3c(c21)C1CCC3C1 (stereo not given)	5482	·	-6.3	·	-0.8	-10.2
Clc1cccc(OCCN2CCOCC2)c1	16577*	15.1	-2.4	-3.9	0.1	-3.1
Cc1ccc[n+](CC2OCc3ccccc3CO2)c1	1967	29.6	-0.5	-0.1	-0.4	-5.0
Cc1c2c(cc3c1[nH]c1ccccc13)C=NCC2	21778*	·	0.3	-12.0	-9.7	21.9
Cc1cc(C(F)(F)F)n(-c2nc(C(=O)Nc3ccccc3Oc3ccccc3)cs2)n1	·	11.3	·	·	·	·
COc1ccccc1N1C(=O)C=C(Sc2nc(C)cc(C)n2)C1=O	·	-6.5	·	13.2	·	·
Cc1cccc(C)c1-n1nnnc1SCC(=O)c1c(N)n(C2CC2)c(=O)[nH]c1=O	3793	·	-3.3	55.2*	0.1	1.1
Cc1cc(=O)[nH]c2c(C)c(Cl)ccc12	·	31.6	·	·	·	·
O=C1CC(C(=O)Nc2ccc(F)cc2)S/C(=N\N=C\c2ccco2)N1 (stereo not given)	2508	14.7	1.2	-2.7	-0.2	2.1
